Structures are written as SMILES.

In the experiment the target is AMP-activated protein kinase, AMPK (Homo sapiens) (UniProt P54646+O43741+P54619+Q9UGJ0+Q9Y478+Q13131+Q9UGI9). Nature of the experiment: AMP-dependent Kinase enzyme assay. An in vitro enzyme assay that detects ADP turnover that is directly proportional to AMPK activity. This uses naive AMPK that is activated during the assay with MK-8722. The format is functional. The conditions noted are these: 30 µM. The arrangement: scale not given: direction of the effect not stated beside the values.
As for `Cc1noc(C)c1C(=O)N(C)C(C)c1ccc(S(C)(=O)=O)cc1` (stereo unspecified), the Percent Effect is -2.19%.
Regarding `Cc1cc(N(C)CC2COc3ccccc3O2)nc(C)n1` (stereo unspecified), the Percent Effect stood at 1.48%.
In the case of `O=C(O)c1ccc(C2CCCN(C(=O)c3ccc[nH]3)C2)cc1` (stereo unspecified), the Percent Effect is 3.76%.
The value for `CC(OCC1CC1)C(=O)Nc1cccc(C(=O)Nc2ccncc2)c1` (stereo unspecified) was 17.8%; that for `CCc1c(C)nn(CCN2CC3(CCOC3)CCC2=O)c1C` (stereo unspecified) was -3.55%; that for `Cc1noc(C)c1C(=O)N[C@@H]1CCC[C@@H](Oc2ccccc2)[C@@H]1O` was 19.1%.
Consider `Cc1cc(N2CCCC2)nc(CNS(=O)(=O)Cc2ccccc2)n1`, for which the Percent Effect turned out to be 5.01%.
`COc1ccc(CCN2CCCC(n3cncn3)C2)cc1` (stereo unspecified): the Percent Effect was 0.286%.
In the case of `COc1ccc(N2CCN(Cc3nc(CSC)no3)CC2=O)cc1`, the Percent Effect is 1.27%.
On to `CCc1oc(C(=O)OC)cc1Cn1cccc(C(F)(F)F)c1=O`, for which the Percent Effect worked out at 6.73%.
In the case of `CC(NC(=O)N1CCC1)c1ccc(S(C)(=O)=O)cc1` (stereo unspecified), the Percent Effect came out at 4.53%.
Take `CN(Cc1csc(-c2ccccc2)n1)Cc1ncccc1C(=O)O`: the Percent Effect turned out to be 5.39%.
On to `O=C1CCCCN1Cc1cccc(OC(F)F)c1`, for which the Percent Effect came to 11.1%.
Then `CN(Cc1n[nH]c2c1CCC2)C(=O)c1cc(-c2cccn2C)n[nH]1`, with -16.6%; and `c1ccc(N2CCC(OCC3CCCCO3)CC2)nc1` (stereo unspecified), with 6.76%.
As for `Cc1ccc(S(=O)(=O)Cc2nsc(N(C)C)n2)c(C)c1`, the Percent Effect was -0.477%.
In the case of `Cc1cc(C(=O)NC(C)Cc2ccccc2Cl)n(C)n1` (stereo unspecified), the Percent Effect worked out at 7.6%.
The value for `Cc1noc(CS(=O)(=O)c2cc(F)ccc2F)n1` was -0.296%.
The value for `CN(CCc1cccs1)CCc1nccs1` was -4.34%.
`CCC(C(=O)N(Cc1ccccc1OC)C1CC1)n1cccn1` (stereo unspecified): the Percent Effect was found to be 0.528%.
For the compound `CCc1noc(C(C)N2CCc3c(ncn3C3CC3)C2)n1` (stereo unspecified), the Percent Effect is 14.3%.

The record behind these values is ChEMBL document CHEMBL3988442, “University of Dundee, Small-Polar-MMV Screening Library” (2021).
